Our source for the growth values is PubChem BioAssay (NCI).

SMILES strings stand for the structures. About 83,000 compounds went through this panel and 20% of them were active in at least one assay; those are over-represented in the sample as a whole.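 Plates (96-well) were seeded with cells, treated with compound at one concentration, and incubated for 48 hours before percent growth was determined.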 A number with no mark means an inactive call. The source made the active and inactive calls. Rule for the calls: active = growth percent below 10; inactive = the rest.

The subject of this test is HL-60(TB) leukemia. As to the kind of experiment: NCI-60 one-dose screen, 48 h (100 = growth as untreated, 0 = no growth, -100 = all killed). The following applies: 10 µM unless noted.
As to `Cc1ccc2c(NCCCN(C)C)c3c(C)nn(C)c3nc2c1`, the growth is 32.4%.

As for `O=C(CCc1nnc2sc(Cc3ccccc3Cl)nn12)c1nc2ncccc2[nH]1`, the growth is 116%.

For `Cc1ccc(-c2nc3nc(-c4ccc(Cl)cc4)nc(N4CCCNCC4)c3o2)cc1`, the growth is -67.6% (active).

Consider `NC(=O)c1cccc(-n2ccc3cc(NC(=O)c4ccc(N5CCOCC5)c(C(F)(F)F)c4)ccc32)n1`, for which the growth is 51.1%.

In the case of `Clc1ccccc1Nc1ccc2nnc(-c3ccncc3)n2n1`, the growth is 75.8%.

Consider `COc1ccc(-c2nc(-c3ccccc3)c(-c3ccccc3)[nH]2)cc1OC1CCCC1`, for which the growth is 83.1%.

On to `COc1ccc(-n2c(-c3ccc(NC(=O)CCCl)cc3)nnc2-c2cc(OC)c(OC)c(OC)c2)cc1`, for which the growth is -12.6% (active).

Regarding `c1coc(CNc2ccnc(Nc3ccc(OCCN4CCCCC4)cc3)n2)c1`, the growth was 74.6%.

For the compound `COc1ccc(-c2ccc(-c3ccc(C(=N)N)cn3)s2)cc1`, the growth is -37.1% (active).

`O=C(c1ccc(Cl)cc1)c1ccc(Cl)cc1`: the growth is 113%.

`CCCCCCCCCCCCSC1=C(Cl)C(=O)C(OC)=C(OC)C1=O`: the growth is -46.2% (active).

Turning to `Cc1ccc(NS(=O)(=O)c2ccc3c(c2)C2OCCC2C(c2ccc(C(=O)C(C)C)cc2)N3)cc1C` (stereo not given), the growth was 20.4%.

In the case of `Clc1ccc2c(c1)NC1(CCSc3ccccc31)n1nccc1-2` (stereo not given), the growth was 97.4%.

As to `Nc1c(C(=O)c2ccccc2)sc2nc(-c3cccs3)ccc12`, the growth is 9.36% (active).

As to `O=C(COc1cccc(/C=C2\Oc3ccc4ccccc4c3C2=O)c1)c1ccc([N+](=O)[O-])cc1`, the growth was 94.8%.

Regarding `Cn1cc(-c2noc(-c3cn(C)c4ncc(F)cc34)n2)c2cc(Br)ccc21`, the growth is 93.8%.

For the compound `CC1(C)OC(=O)C(c2ccsc2)C(=O)O1`, the growth is 112%.

Turning to `OC(CCCCCCCCC(O)CN1CCc2ccccc2C1)CN1CCc2ccccc2C1` (stereo not given), the growth was 95.1%.

With `Cc1cc(N2CCN(CC(=O)Nc3ccc4c(ccn4Cc4ccccc4)c3)CC2)nc(N2CCCCCC2)n1`, the growth is 12.1%.

Consider `COc1cccc(-c2nc3occn3c2-c2ccnc(NCCNS(=O)(=O)c3ccc(C(F)(F)F)cc3)n2)c1`, for which the growth was 116%.

`Cn1cc(-c2nc(-c3c[nH]c4ncccc34)cs2)c2cccnc21`: the growth is 48.1%.

In the case of `O=C(O)C(Cc1ccccc1)C(=O)O`, the growth was 107%.

On to `CSC(=N\N=C\c1ccc(N(C)C)cc1)/N=C/N(C)C`, for which the growth is 105%.

Take `CCN(CCNc1ccc(C)c2sc3ccccc3c(=O)c12)CC(C)(C)O`: the growth is 43.5%.

Turning to `NC1=CC(=O)c2ccccc2C1=O`, the growth was 81.6%.

Take `N#Cc1c(NC(=O)c2cccs2)[n+]([O-])c2ccc(Cl)cc2[n+]1[O-]`: the growth was 122%.

Consider `CCC(CC)NCC(C)(C)O`, for which the growth was 97.7%.

Turning to `Cc1cc(Cl)nc(Nc2ccccc2)n1`, the growth is 78.1%.

On to `C=Cc1nn2c(CCC(=O)c3nc4ccccc4[nH]3)nnc2s1`, for which the growth is 104%.

With `CC(C)(C)c1ccc(C(=O)Nc2sc3cc(O)ccc3c2C(N)=O)cc1`, the growth is 43.3%.

Take `CC(=O)O[C@H]1CC[C@@]2(C)C(=CC[C@@H]3[C@@H]2CC[C@]2(C)C(Cl)=C(c4nc5ccc(Cl)cn5c4NC(C)(C)C)C[C@@H]32)C1`: the growth is 91.9%.

Take `CC(C)C1=C[C@@]23CC[C@@H]4[C@](C)(CCC[C@@]4(C)C(=O)OCC#CCN4CCCC4)[C@H]2C[C@@H]1[C@H]1C(=O)OC(=O)[C@H]13`: the growth was 95.7%.

In the case of `NC1=C(C/C(N)=N\O)C(c2ccccc2Cl)c2c(ccc3ccccc23)O1` (stereo not given), the growth was 84.9%.

Take `C=C(C)[C@@H]1CC[C@]2(C(=O)O)CC[C@]3(C)[C@H](CC[C@@H]4[C@@]5(C)C/C(=C/c6cccc(I)c6)C(=O)C(C)(C)[C@@H]5CC[C@]43C)[C@@H]12`: the growth was 7.47% (active).

In the case of `Cc1ccc(S(=O)(=O)N/N=C2\CCCc3ccccc32)cc1`, the growth is 80.4%.

Regarding `O=C1c2ccccc2C(=O)c2cc(Cn3c[n+](Cc4ccc5ccccc5c4)c4ccccc43)ccc21`, the growth is -49.2% (active).

Turning to `COc1ccc(/C=C/C(=O)c2ccc(B(O)O)cc2)cc1O`, the growth was 37.7%.

Consider `O=C(Nc1ccccc1)Nc1ncnc2c1ncn2-c1ccc(Cl)cc1`, for which the growth is 95.3%.

Regarding `CC/C(=C(/c1ccc(Cl)cc1)c1ccc(OCCN2CCCCCC2)cc1)c1ccccc1`, the growth is 49.9%.

For the compound `O=C(Cn1cccc(Nc2ccccc2)c1=O)Nc1ccccc1`, the growth is 118%.
